Measured values published in PubChem BioAssay (NCI).
About 83,000 compounds went through this panel and 20% of them were active in at least one assay; those are over-represented in the sample as a whole.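 Results are percent growth after 48 hours of single-concentration exposure. 100 means growth as in untreated cells, lower positive values show inhibition; negative values down to -100 show cell death.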 The source made the active and inactive calls. The calls were made as follows: active = growth percent below 10; inactive = the rest.

test system: OVCAR-5 ovarian; assay: NCI-60 one-dose screen, 48 h (100 = growth as untreated, 0 = no growth, -100 = all killed); details: 10 µM unless noted

| SMILES | growth |
| --- | --- |
| O=C(Cn1c2ccccc2c2ccncc21)N/N=C/c1c[nH]c2ccccc12 | 107% (inactive) |
| Cc1ccc(-c2nc3c(N=Nc4ccc(S(N)(=O)=O)cc4)c(N)nn3c(N)c2C#N)cc1 | 78.7% (inactive) |
| O=C(Nc1ccccc1Cl)c1c[nH]c(=O)c(-c2ccc(N3CCCOC4(CC4)C3)cc2)c1 | 87% (inactive) |
| OC(COc1ccccc1Cl)CN1CCN(c2ccc(Cl)cc2)CC1 (stereo not given) | 81.9% (inactive) |
| Nc1nccc2c1ccn2-c1ccc(NC(=O)Nc2cccc(C(F)(F)F)c2)cc1 | 97.9% (inactive) |
| O=C(Nc1ccc(-n2ccc3c(NC(=O)c4ccccc4)nccc32)cc1)Nc1cccc(C(F)(F)F)c1 | 81.8% (inactive) |
| O=C1C(Cl)=C(Nc2ccccc2)C(=O)C(Cl)=C1Nc1ccccc1 | 112% (inactive) |
| CC(=O)Nc1ccc([I+]c2ccc([N+](=O)[O-])cc2)cc1 | 116% (inactive) |
| CCN1CCN(Cc2ccc(NC(=O)Nc3cccc(-n4ccc5c(NC(=O)c6ccccc6)nccc54)c3)cc2C(F)(F)F)CC1 | 101% (inactive) |
| O=C(Nc1cccc(-n2ccc3c(NC(=O)c4ccccc4)nccc32)c1)c1cccc(C(F)(F)F)c1 | 32.5% (inactive) |
| CC(=O)N[C@@H](CNC(=O)c1cc(NC(=O)c2cc(NC(=O)c3cc(NC(=O)c4nccn4C)cn3C)cn2C)cn1C)CC(=O)Nc1cn(C)c(C(=O)Nc2cc(C(=O)Nc3cc(C(=O)Nc4cc(C(=O)NCCCN(C)CCCNC(=O)c5cccc(C(=O)O)c5)n(C)c4)n(C)c3)n(C)c2)n1 | 121% (inactive) |
| CCOC(=O)c1cnc2c(OC)ccc(OC)c2c1Cl | 109% (inactive) |
| NS(=O)(=O)c1ccc(Nc2nc(O)c(/C=C3\C=Nc4ccccc43)s2)cc1 | 111% (inactive) |
| CNC(=O)NN | 82.5% (inactive) |
| Cc1cc(O[C@@H]2O[C@@H](C)[C@H](O)[C@@H](O)[C@H]2O)c2c3c(c(O[C@@H]4O[C@@H](C)[C@H](O)[C@@H](O)[C@H]4O)cc2c1)C(=O)c1c(O)cccc1C3=O | 98.5% (inactive) |
| Cc1cccc(Cc2cnc(NC(=O)CCc3ccc(C)o3)s2)c1 | 35.7% (inactive) |
| C=CC(=O)NC(=O)Nc1ccccc1Cl | 111% (inactive) |
| COc1cccc(-c2nc3sccn3c2-c2ccnc(NCCNC(=O)c3ccccc3)n2)c1 | 99.1% (inactive) |

| SMILES | growth |
| --- | --- |
| COc1ccc(-c2nn(-c3ccc(NC(=O)Nc4ccc(Cl)c(C(F)(F)F)c4)cc3)cc2-c2ccncc2)cc1Cl | 14.5% (inactive) |
| CC(C)CNCC(O)COc1ccc(C(C)(C)c2ccc(OCC(O)CNCC(C)C)cc2)cc1 (stereo not given) | 80.8% (inactive) |
| Cc1ccc2[nH]c3nc4cccnc4c(C)c3c2c1 | 59.6% (inactive) |
| O=C(Nc1ccc(-n2ccc3c(NC(=O)c4ccccc4)nccc32)cc1)c1ccc(Cl)c(C(F)(F)F)c1 | 62.9% (inactive) |
| COc1ccc(-c2nn(-c3ccc(NC(=O)Nc4ccc(Cl)c(Cl)c4)cc3)cc2-c2ccncc2)cc1Cl | 22.6% (inactive) |
| Nc1nccc2c1ccn2-c1cccc(NC(=O)c2ccc(N3CCOCC3)c(C(F)(F)F)c2)c1 | 32.6% (inactive) |
| COc1ccc(/C=C/C(=O)/C=C(/C=C/c2ccc(OC)c(OC)c2OC)OB(F)F)c(OC)c1OC | 62.9% (inactive) |
| Cc1cc[n+](CCCC[n+]2ccc(C)cc2)cc1 | 104% (inactive) |
| COC1=C(OC)C(=O)C=CC1=O | 116% (inactive) |
| Cc1ccccc1C[P+](c1ccccc1)(c1ccccc1)c1ccccc1 | 55.2% (inactive) |
| CC/C(=C(\CC)c1ccc(OCCN(CC)CC)cc1)c1ccc(OCCN(CC)CC)cc1 | 38.7% (inactive) |
| COc1cccc(-c2nc3sccn3c2-c2ccnc(NCCNC(=O)Nc3cccc(C(F)(F)F)c3)n2)c1 | 103% (inactive) |
| COc1ccc(-c2cnc(-c3ccc(F)cc3)[nH]2)cc1 | 116% (inactive) |
| O=C(Nc1ccc(-n2cc(-c3ccncc3)c(-c3ccc(O)c(Cl)c3)n2)cc1)c1ccc(Cl)c(C(F)(F)F)c1 | 61.6% (inactive) |
| O=C(Nc1ccc(-n2ccc3c(NC(=O)c4ccccc4)ncnc32)cc1)c1ccc(Cl)c(C(F)(F)F)c1 | 52% (inactive) |
| C=CC(=O)Nc1cccc(Nc2nc(Nc3ccc(OCCOC(F)F)cc3)ncc2F)c1 | 45.6% (inactive) |
| O=[N+]([O-])c1cccc(C(c2ccccc2)c2ccccc2)c1 | 85.6% (inactive) |
